The results in this text go back to PubChem BioAssay (EPA / NIEHS).

What all share (conditions): mRNA level, 48 h; actives raise or lower the signal
Read-out in assay [1]: ABC Transporter (ABCB11), ABCB11 (gene 8647)
Description: LTEA_HepaRG_ABCB11: Life Technologies and Expression Analysis (LTEA) Assay for ABC Transporter (ABCB11) using HepaRG (AID 2283463). The method in brief:
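ABCB11 transcript levels are read by Fluidigm TaqMan qRT-PCR after 48 h chemical treatment of human HepaRG cells. Concentrations span 100 uM downward in half-log steps with 0.5% DMSO; gain or loss is fitted against DMSO controls.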

Read-out in assay [2]: ABC Transporter (ABCC2), ABCC2 (gene 1244)
Description: LTEA_HepaRG_ABCC2: Life Technologies and Expression Analysis (LTEA) Assay for ABC Transporter (ABCC2) using HepaRG (AID 2283464). An outline of the steps:
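qRT-PCR (TaqMan, Fluidigm array) read-out of ABCC2 mRNA, normalized to three housekeeping genes. Differentiated HepaRG cells were treated 48 h in serum-free induction medium with 8-point half-log series from 100 uM in 0.5% DMSO; curves fitted bidirectionally relative to DMSO.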

Read-out in assay [3]: Broad substrate specificity ATP-binding cassette transporter ABCG2 (Homo sapiens) (UniProt Q9UNQ0)
Put plainly: LTEA_HepaRG_ABCG2: Life Technologies and Expression Analysis (LTEA) Assay for ABC Transporter (ABCG2) using HepaRG (AID 2283465). An outline of the steps: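 Read-out is ABCG2 mRNA induction or loss quantified by qRT-PCR after 48 h chemical treatment of human HepaRG cells, normalized to three housekeeping genes. Concentrations reached 100 uM top in half-log steps; fitting was bidirectional against 0.5% DMSO.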

Read-out in assay [4]: ATP-citrate lyase (ACLY), ACLY (gene 47)
Put plainly: LTEA_HepaRG_ACLY: Life Technologies and Expression Analysis (LTEA) Assay for ATP-citrate lyase (ACLY) using HepaRG (AID 2283466). The method in brief: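 HepaRG, 48 h exposure, 8-pt half-log dilutions (top 100 uM), 0.5% DMSO. Readout: ACLY mRNA, TaqMan qRT-PCR, housekeeping-normalized (ACTB/GAPDH/POLR2A). Bidirectional curve fit vs DMSO.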

Read-out in assay [5]: Peroxisomal acyl-coenzyme A oxidase 1 (ACOX1) gene, ACOX1 (gene 51)
Description: LTEA_HepaRG_ACOX1: Life Technologies and Expression Analysis (LTEA) Assay for Peroxisomal acyl-coenzyme A oxidase 1 (ACOX1) gene using HepaRG (AID 2283467). An outline of the steps: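 Measured by qRT-PCR against three housekeeping genes: ACOX1 transcript change in human HepaRG cells after 48 h dosing. Concentrations ran up to 100 uM in half-log steps. Curves were fitted bidirectionally relative to 0.5% DMSO.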

Read-out in assay [6]: Alkaline Phosphatase, Placental (ALPP) gene, ALPP (gene 250)
Description: LTEA_HepaRG_ALPP: Life Technologies and Expression Analysis (LTEA) Assay for Alkaline Phosphatase, Placental (ALPP) gene using HepaRG (AID 2283468).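 For AC50: differentiated human HepaRG liver cells in serum-free induction medium.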 The method in brief: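 qRT-PCR readout of ALPP mRNA (Fluidigm TaqMan), normalized to ACTB/GAPDH/POLR2A, after 48 h chemical exposure of HepaRG cells; 8-point half-log series, top 100 uM, 0.5% DMSO vehicle. Bidirectional curve fit versus DMSO baseline.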

Read-out in assay [7]: Bcl-2 (BAD) gene, BAD (gene 572)
Description: LTEA_HepaRG_BAD: Life Technologies and Expression Analysis (LTEA) Assay for Bcl-2 (BAD) gene using HepaRG (AID 2283469). The method in brief: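 BAD transcript change, measured by qRT-PCR against three housekeeping genes and fitted in both directions relative to 0.5% DMSO, after 48 h chemical treatment of human HepaRG liver cells at concentrations up to 100 uM.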

Read-out in assay [8]: Bcl-2 (BAX) gene, BAX (gene 581)
Description: LTEA_HepaRG_BAX: Life Technologies and Expression Analysis (LTEA) Assay for Bcl-2 (BAX) gene using HepaRG (AID 2283470). An outline of the steps:
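Concentration-response endpoint fitted in both directions relative to 0.5% DMSO vehicle. Human HepaRG cultures receive test chemicals for 48 h at up to 100 uM; BAX mRNA is quantified by qRT-PCR against housekeeping genes.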

Read-out in assay [9]: adenosine kinase (ADK) gene, ADK (gene 132)
Description: LTEA_HepaRG_ADK: Life Technologies and Expression Analysis (LTEA) Assay for adenosine kinase (ADK) gene using HepaRG (AID 2283471). An outline of the steps: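 HepaRG (human liver), 48 h chemical exposure, 8-pt half-log series, top 100 uM, 0.5% DMSO vehicle. Readout: ADK mRNA by qRT-PCR vs housekeeping genes; bidirectional curve fit relative to DMSO baseline.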

Read-out in assay [10]: Alpha-fetoprotein (AFP) gene, AFP (gene 174)
Description: LTEA_HepaRG_AFP: Life Technologies and Expression Analysis (LTEA) Assay for Alpha-fetoprotein (AFP) gene using HepaRG (AID 2283472). The method in brief: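 After a 48 h plating period, cells are moved to serum-free induction medium and dosed in duplicate (100 uM maximum, half-log dilutions, 0.5% DMSO) for another 48 h. Total RNA goes to TaqMan qRT-PCR; AFP signal is housekeeping-normalized.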

Read-out in another assay: BCL2L11 (gene 10018)
Description: LTEA_HepaRG_BCL2L11: Life Technologies and Expression Analysis (LTEA) Assay for Bcl-2 (BCL2L11) gene using HepaRG (AID 2283473). An outline of the steps:
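HepaRG, 48 h exposure, 8-pt half-log series from 100 uM in 0.5% DMSO, duplicates; qRT-PCR (Fluidigm TaqMan) for BCL2L11, housekeeping-normalized; bidirectional curve fit relative to DMSO baseline.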

Read-out in assay [11]: Apolipoprotein A-V (APOA5) gene, APOA5 (gene 116519)
Description: LTEA_HepaRG_APOA5: Life Technologies and Expression Analysis (LTEA) Assay for Apolipoprotein A-V (APOA5) gene using HepaRG (AID 2283474). An outline of the steps:
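HepaRG, 48 h chemical exposure in serum-free induction medium, 8-pt half-log series (top 100 uM), 0.5% DMSO vehicle, duplicates. Readout: APOA5 mRNA by qRT-PCR, housekeeping-normalized; bidirectional fit vs DMSO baseline.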

Read-out in assay [12]: Apoptosis regulator Bcl-2 (Homo sapiens) (UniProt P10415)
Put plainly: LTEA_HepaRG_BCL2: Life Technologies and Expression Analysis (LTEA) Assay for Bcl-2 gene using HepaRG (AID 2283475). The method in brief:
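Expression change of BCL2 mRNA in HepaRG after 48 h dosing, quantified by TaqMan qRT-PCR against three endogenous controls. Concentration-response used eight points up to 100 uM, vehicle 0.5% DMSO.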

Read-out in assay [13]: Bcl-2 (BID) gene, BID (gene 637)
Put plainly: LTEA_HepaRG_BID: Life Technologies and Expression Analysis (LTEA) Assay for Bcl-2 (BID) gene using HepaRG (AID 2283476). The method in brief:
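Gain or loss of BID expression is fitted relative to 0.5% DMSO vehicle. Human HepaRG liver cells received a 48 h chemical exposure over an eight-point concentration range.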

Read-out in the next assay: Caspase-3 (Homo sapiens) (UniProt P42574)
Put plainly: LTEA_HepaRG_CASP3: Life Technologies and Expression Analysis (LTEA) Assay for cysteine-aspartic acid protease (CASP3) using HepaRG (AID 2283477). An outline of the steps:
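HepaRG, 48 h exposure, 8 conc. (top 100 uM, half-log steps, duplicate), 0.5% DMSO vehicle; qRT-PCR of CASP3 transcript, housekeeping-normalised (ACTB/GAPDH/POLR2A); bidirectional curve fit vs DMSO baseline.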

Read-out in assay [14]: Cytochrome P450 (CYP24A1), CYP24A1 (gene 1591)
Put plainly: LTEA_HepaRG_CYP24A1: Life Technologies and Expression Analysis (LTEA) Assay for Cytochrome P450 (CYP24A1) using HepaRG (AID 2283478). An outline of the steps: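 qRT-PCR read-out: CYP24A1 transcript levels normalized to three housekeeping genes, bidirectional curve fits against 0.5% DMSO baseline. Human HepaRG cells treated 48 h with chemicals at eight concentrations from 100 uM in half-log steps.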

Read-out in assay [15]: Cytochrome P450 (CYP1A2), CYP1A2 (gene 1544)
Description: LTEA_HepaRG_CYP1A2: Life Technologies and Expression Analysis (LTEA) Assay for Cytochrome P450 (CYP1A2) using HepaRG (AID 2283479). The method in brief:
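HepaRG, 48 h exposure, top 100 uM, half-log 8-pt, 0.5% DMSO vehicle, duplicates. Readout: TaqMan qRT-PCR of CYP1A2 mRNA, housekeeping-normalized (ACTB/GAPDH/POLR2A). Gain/loss fit relative to DMSO baseline.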

Read-out in assay [16]: Cytochrome P450 (CYP2B6), CYP2B6 (gene 1555)
Put plainly: LTEA_HepaRG_CYP2B6: Life Technologies and Expression Analysis (LTEA) Assay for Cytochrome P450 (CYP2B6) using HepaRG (AID 2283481). The method in brief: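 Read-out is CYP2B6 mRNA by TaqMan qRT-PCR, normalized to three housekeeping genes and fitted bidirectionally against 0.5% DMSO baseline. Human HepaRG cells received test chemicals for 48 h, top concentration 100 uM, half-log dilutions.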

Read-out in assay [17]: Cytochrome P450 2C19 (Homo sapiens) (UniProt P33261)
Description: LTEA_HepaRG_CYP2C19: Life Technologies and Expression Analysis (LTEA) Assay for CYP2C19 using HepaRG (AID 2283482). The method in brief: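 HepaRG, 48 h chemical exposure, 8-pt half-log series from 100 uM in 0.5% DMSO, duplicates. Readout: CYP2C19 mRNA by TaqMan qRT-PCR, housekeeping-normalized. Bidirectional fit vs DMSO baseline; phenobarbital 1mM as induction control.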

Read-out in assay [18]: cysteine-aspartic acid protease (CASP8), CASP8 (gene 841)
Put plainly: LTEA_HepaRG_CASP8: Life Technologies and Expression Analysis (LTEA) Assay for cysteine-aspartic acid protease (CASP8) using HepaRG (AID 2283480). An outline of the steps:
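HepaRG, 48 h exposure, duplicate wells; 8 conc, half-log from 100 uM, 0.5% DMSO. Serum-free induction medium. CASP8 mRNA by TaqMan qRT-PCR, norm. ACTB/GAPDH/POLR2A; gain/loss fitted vs DMSO.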

Each structure is given as a SMILES string. Activity calls are given as the source filed them. Rule for the calls: active = hit-call score of the fitted dose curve at least 0.9, where 1 is the maximum; inactive = score below 0.9.

Sequence of Apoptosis regulator Bcl-2 (Homo sapiens) (P10415 whole entry, looked up): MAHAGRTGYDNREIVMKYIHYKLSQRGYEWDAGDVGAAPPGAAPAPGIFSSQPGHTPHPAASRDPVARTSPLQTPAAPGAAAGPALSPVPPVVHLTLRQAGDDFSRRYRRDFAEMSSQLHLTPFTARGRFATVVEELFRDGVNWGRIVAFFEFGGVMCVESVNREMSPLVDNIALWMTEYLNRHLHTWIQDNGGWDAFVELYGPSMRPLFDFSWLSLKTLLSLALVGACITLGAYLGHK
Sequence of Cytochrome P450 2C19 (Homo sapiens) (P33261 whole entry, looked up): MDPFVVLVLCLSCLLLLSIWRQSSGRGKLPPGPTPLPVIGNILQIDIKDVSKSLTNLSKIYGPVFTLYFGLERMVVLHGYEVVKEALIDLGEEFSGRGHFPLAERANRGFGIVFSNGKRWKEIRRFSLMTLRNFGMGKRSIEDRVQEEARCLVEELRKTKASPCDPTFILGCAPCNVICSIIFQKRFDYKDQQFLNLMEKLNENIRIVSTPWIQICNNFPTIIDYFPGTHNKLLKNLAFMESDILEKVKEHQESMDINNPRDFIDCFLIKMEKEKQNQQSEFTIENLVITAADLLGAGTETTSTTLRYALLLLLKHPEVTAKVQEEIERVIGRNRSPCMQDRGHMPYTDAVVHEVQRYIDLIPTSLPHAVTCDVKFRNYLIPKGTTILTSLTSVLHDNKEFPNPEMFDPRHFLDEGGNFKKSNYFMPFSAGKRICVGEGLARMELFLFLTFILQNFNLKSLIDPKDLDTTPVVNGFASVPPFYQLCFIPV
Sequence of Caspase-3 (Homo sapiens) (P42574 whole entry, looked up): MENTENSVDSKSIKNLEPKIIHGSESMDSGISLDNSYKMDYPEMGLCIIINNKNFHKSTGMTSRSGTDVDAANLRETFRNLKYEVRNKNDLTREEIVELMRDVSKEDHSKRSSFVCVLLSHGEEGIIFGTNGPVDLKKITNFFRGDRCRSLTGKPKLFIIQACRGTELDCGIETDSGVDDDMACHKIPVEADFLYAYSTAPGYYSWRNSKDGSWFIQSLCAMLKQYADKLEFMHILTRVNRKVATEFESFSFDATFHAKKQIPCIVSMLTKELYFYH
Sequence of Broad substrate specificity ATP-binding cassette transporter ABCG2 (Homo sapiens) (Q9UNQ0 whole entry, looked up): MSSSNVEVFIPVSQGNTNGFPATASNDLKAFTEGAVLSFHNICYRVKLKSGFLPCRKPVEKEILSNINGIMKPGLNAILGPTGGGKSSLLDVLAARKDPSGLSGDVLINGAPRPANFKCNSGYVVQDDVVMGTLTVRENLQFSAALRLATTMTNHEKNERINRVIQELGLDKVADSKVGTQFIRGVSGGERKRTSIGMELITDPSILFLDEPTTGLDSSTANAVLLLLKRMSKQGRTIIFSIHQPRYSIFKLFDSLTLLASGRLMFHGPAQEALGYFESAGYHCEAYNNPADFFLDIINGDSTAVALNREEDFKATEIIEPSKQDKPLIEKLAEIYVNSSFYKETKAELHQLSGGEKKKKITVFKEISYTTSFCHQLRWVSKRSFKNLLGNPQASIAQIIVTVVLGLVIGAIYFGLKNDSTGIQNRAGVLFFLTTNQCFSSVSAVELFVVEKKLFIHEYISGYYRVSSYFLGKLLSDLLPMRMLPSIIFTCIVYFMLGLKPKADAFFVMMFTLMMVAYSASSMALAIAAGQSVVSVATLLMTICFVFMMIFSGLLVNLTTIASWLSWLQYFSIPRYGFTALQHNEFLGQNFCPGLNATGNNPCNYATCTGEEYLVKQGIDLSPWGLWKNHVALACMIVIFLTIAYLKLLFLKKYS

Turning to `CCOC(=O)c1ccc(C2CCC(NC[C@H](O)COc3ccc(O)c(NS(C)(=O)=O)c3)CC2)cc1` (stereo partly drawn), the outcome in assay [1], in [2], in assay [3], in [4], in assay [5] and in assay [7] was inactive. Further, the compound was called inactive (in [8]; in assay [9]; in assay [10]; with BCL2L11 (gene 10018); in assay [11]; in assay [13]). The compound was called inactive (with Caspase-3 (Homo sapiens); in assay [14]; in assay [15]; in assay [16]; in assay [17]). Further, the AC50 is 1830 nM (active) in [6] and 2750 nM (active) in assay [12].
As to `CC(=O)OCCC(C)C`, the call in assay [1], in assay [2], in assay [3], in assay [4], in [5] and in assay [6] was inactive. Further, the compound was called inactive (in assay [7]; in [8]; in [9]; in [10]; in the assay with BCL2L11 (gene 10018); in assay [11]). Further, the compound was called inactive (in assay [12]; in [13]; with Caspase-3 (Homo sapiens); in [14]; in [15]; in assay [16]). Besides, the compound was classed as inactive in [17].
For `C=CCCCCCCCCC(=O)O`, the outcome in assay [1], in [2], in [3], in assay [4], in [5] and in [6] was inactive. Moreover, the result (in assay [7]; in assay [8]; in [10]; with BCL2L11 (gene 10018); in assay [11]; in [12]) was inactive. Besides, the compound was called inactive (in [13]; in the assay with Caspase-3 (Homo sapiens); in assay [14]; in assay [18]; in assay [16]; in assay [17]). The AC50 in [9] is 6.84 nM (active); in assay [15] it was 50000 nM (active).
